# Screening data: PubChem, National Center for Advancing Translational Sciences (NCATS)
# Sm TGR inh = inhibitors of Schistosoma mansoni thioredoxin glutathione reductase | Q962Y6 | purified TGR, DTNB reduction, TNB absorbance 405 nm | Potency, µM (highest dose often 114 µM), inactives show at the highest dose activity change, negative = inhibition, hits mostly inhibitors | actives 3% (n = 360,000); further: on the % scale 0 is the no-effect control and ±100 the full control effect; nearly all actives have a fitted effect of over 60% in size
#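 First, TGR (20 nM dispensed) and NADPH were mixed with compound. Second, a 15 min room-temperature incubation followed. Third, further NADPH and then DTNB were added to start the reaction. Finally, TNB absorbance was monitored kinetically.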
# RE007 growth inh = less growth of the S. pombe RE007 Vpr strain. S. pombe RE007 Vpr strain, BacTiter-Glo ATP luminescence, 24 h. actives 0.21% (n = 360,000). Potency, µM (top dose mostly 92.2 µM), inactives show at the highest dose activity change, negative = less growth, most hits filed as inhibitors; active means well fitted falling curve with a large enough effect; inconclusive means small, poorly fitted or top-dose-only effect; inactive means no such curve, though single readings can be large or run the other way; further: on the % scale 0 is the no-effect control and ±100 the full control effect; nearly all actives have a fitted effect of over 50% in size
#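 Fission yeast strain RE007, carrying one chromosomally integrated HIV-1 vpr copy, was seeded at OD 0.01 in PMG+AL medium with 23 nL pinned compound. After 24 h at 30 °C and 99% humidity, viability was read by BacTiter-Glo luminescence.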
# Tb PYK inh = T. brucei pyruvate kinase inhibition. TbPYK enzyme, Kinase-Glo Plus ATP luminescence, 45 min. Potency, µM (titrated, usually from 76.8 µM), without a hit: top-dose activity, negative = inhibition, usual class: inhibitors. actives 0.12% (n = 410,000); further: on the % scale 0 is the no-effect control and ±100 the full control effect; nearly all actives have a fitted effect of over 50% in size
#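 T. brucei PYK with substrate was exposed to pin-transferred compounds across a concentration series, then started with 130 uM ADP (final). After 45 min at room temperature, Kinase-Glo Plus luminescence was read, normalized and curve-fitted.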
# NS1 function inh = influenza NS1 inhibition; Potency, µM (titrated, usually from 46.1 µM), for inactives: at the top dose activity, positive = more growth; actives 0.4% (n = 270,000); calls by dose curve; further: actives are rising curves; nearly all actives have a fitted effect of over 50% in size
#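 OD600 was taken as the measure of yeast growth restored by compound in an NS1-expressing S. cerevisiae strain. Cells had been washed out of glucose medium and diluted 1:100 into galactose -URA medium, pH 6.0.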
# Giardia FBPA inh = blocks Giardia fructose-bisphosphate aldolase activity. Potency, µM (series often up to 59.6 µM), for inactives: top-dose activity, negative = inhibition, hits mostly inhibitors. purified Giardia FBPA. actives 0.71% (n = 290,000). A8B2U2; further: on the % scale 0 is the no-effect control and ±100 the full control effect; nearly all actives have a fitted effect of over 55% in size
#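 Giardia FBPA (40 nM reagent) was preincubated 10 min at RT with compound (up to 57.5 uM final), then substrate plus GAPDH/TPI/NAD/arsenate coupling system with diaphorase/resazurin was added; resorufin fluorescence (525/598 nm) was read after 20 min.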
# LmPK inhibitor = inhibitors of Leishmania mexicana pyruvate kinase; actives 0.37% (n = 290,000); AID 1721; purified LmPK, Kinase-Glo ATP luminescence, 1 h; Potency, µM (top dose mostly 57.5 µM), inactives show at the highest dose activity change, negative = inhibition, hits mostly inhibitors; further: on the % scale 0 is the no-effect control and ±100 the full control effect
# Target sequence (Q27686 whole entry, looked up): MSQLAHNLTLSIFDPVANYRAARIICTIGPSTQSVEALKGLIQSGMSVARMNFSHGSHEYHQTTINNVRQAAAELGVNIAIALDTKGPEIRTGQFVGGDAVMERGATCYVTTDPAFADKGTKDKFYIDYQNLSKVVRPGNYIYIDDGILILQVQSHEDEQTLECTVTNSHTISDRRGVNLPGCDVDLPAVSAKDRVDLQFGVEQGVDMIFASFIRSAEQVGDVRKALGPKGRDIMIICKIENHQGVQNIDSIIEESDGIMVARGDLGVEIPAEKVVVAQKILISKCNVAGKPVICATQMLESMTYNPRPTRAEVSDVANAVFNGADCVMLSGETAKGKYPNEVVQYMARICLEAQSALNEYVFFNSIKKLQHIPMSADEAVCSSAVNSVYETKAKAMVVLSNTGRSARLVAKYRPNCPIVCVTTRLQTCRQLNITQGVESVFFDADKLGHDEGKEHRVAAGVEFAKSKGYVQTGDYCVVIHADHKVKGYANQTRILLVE
#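 Kinase-Glo luminescence read after 1 h RT reaction of 0.1 nM LmPK with 0.5 mM PEP and 0.1 mM ADP. Activity scaled between uninhibited and enzyme-free controls.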
# * = called active by the depositor; ? = inconclusive; . = no result given; [ ] = dose if it differs, or a comment. Most compounds without a hit are left out; they make up all but 3.5% or so of the library. Unless noted, the call rests on the fitted dose curve; in most records, active means well fitted curve in the direction sought with a large enough effect; inconclusive means small, poorly fitted or top-dose-only effect, or another doubt; inactive means no such curve, though single readings can be large; an effect the other way counts as inactive or inconclusive. Potency means the concentration at half of the fitted maximal effect.
SMILES,Sm TGR inh,RE007 growth inh,Tb PYK inh,NS1 function inh,Giardia FBPA inh,LmPK inhibitor
Cc1cccc(-c2nnn3c2nc(NCc2ccccc2)c2ccccc23)c1,4%,.,-1%,.,.,.
O=c1c(O)c(-c2ccccc2)oc2cc(O)cc(O)c12,.,-9%,4%,.,4%,.
COCCn1c(Cc2ccccc2)nnc1SCC(=O)Nc1oc(C)c2c(C)n[nH]c(=O)c12,50µM*,-6%,-5%,.,.,.
N#CCSc1nc2[nH]ncc2c(=O)n1-c1ccccc1Br,-23%,-14%,13%,-13%,0%,11µM*
Fc1ccccc1SCc1nnc(-c2ccccc2Br)o1,11%,10%,32µM*,-25%,-4%,-17%
CCCN(CCC)CCCNC(=O)C1CCN(S(=O)(=O)CC)CC1,-8%,.,3%,.,.,.
Cn1nnnc1SCC(=O)NCc1ccco1,-14%,14%,0%,4%,5%,0%
Cc1nn(-c2ccccc2)c(-n2cccc2)c1C(=O)NCCc1ccc(Cl)cc1,0%,.,-6%,.,.,.
COc1ccc(S(=O)(=O)n2nc(OC(=O)c3ccco3)cc2N)cc1,22µM*,3%,-1%,-20%,3%,-1%
CCN1CCN(c2nc3c(c(=O)[nH]2)CCCC3)CC1,0%,0%,-4%,?,-1%,1%
COC(=O)c1ccc(N2C(=O)CC(N(C)Cc3ccccc3)C2=O)cc1 (stereo not drawn),-4%,6.3µM*,-5%,-135%,5%,0%
COc1ccc(Oc2coc3c(CN4CCOCC4)c(O)ccc3c2=O)cc1,45µM*,0%,0%,0%,1%,-1%
CC1CCc2onc(C(=O)N3CCN(c4ccc(F)cc4)CC3)c2C1 (stereo not drawn),0%,.,-3%,.,.,.
CCOC(=O)CSC1=C(C#N)C(c2ccco2)C(C(=O)Nc2cccc(C(F)(F)F)c2)=C(C)N1 (stereo not drawn),?,8%,1%,?,-13%,5%
O=C(O)CCC(=O)c1ccc(Cl)cc1,.,.,.,3%,.,.
CCCCCC(=O)/C=C/C=C\CCCCCCCC(=O)O,.,.,.,.,5%,.
Cc1c(-c2ccccc2)nc(N)c(C#N)c1-c1ccco1,35µM*,2%,4%,4%,-5%,8%
CN(CC(=O)Nc1ccccc1Cl)C(=O)COC(=O)c1nc(Cl)c(Cl)c(Cl)c1Cl,18µM*,-3%,-14%,-35%,-19%,0%
Cc1ccc(Cn2c(SCc3ccc(C(=O)N4CCCCC4)cc3)nc3ccncc32)cc1,-19%,.,2%,.,.,.
CCOC(=O)N1CCc2c(sc3c2c(=O)n(-c2ccc(CC)cc2)c(=O)n3CC(=O)Nc2ccc(C)cc2)C1,-5%,.,-2%,.,.,.
CCOc1ccc(NC(=O)c2cc3cc(C)ccc3n2C)cc1,5%,.,0%,.,.,.
CC(=O)OC1CCC2(C)C(=CCC3C2CCC2(C)C(C(C)=O)CCC32)C1 (stereo not drawn),.,.,2%,.,.,.
CCOC(=O)c1sc(=S)n(C)c1NC(=O)c1ccccc1,8%,-12%,-21%,0%,8%,-2%
Cc1cc(N)ncc1[N+](=O)[O-],.,-6%,-6%,.,.,.
Cc1ccc(NC(=O)Cn2c(-c3ccc4c(c3)OCO4)cn(-c3ccccc3)c2=O)cc1,1%,.,3%,.,.,.
SMILES,Sm TGR inh,RE007 growth inh,Tb PYK inh,NS1 function inh,Giardia FBPA inh,LmPK inhibitor
COC(=O)COc1ccc(C2Nc3c(Cl)ccc(C(=O)O)c3C3C=CCC32)cc1 (stereo not drawn),3.5µM*,5%,?,.,-20%,-7%
COc1cc(C(=O)Nc2cc(C)c(O)c(-c3nc4ccccc4s3)c2)cc(OC)c1OC,-4%,.,6%,.,.,.
Cc1ccc2c(c1)Cc1nc3ccccc3nc1-2,8%,?,?,.,-24%,18µM*
O=c1c(-c2cc(F)cc(F)c2)nc2cnc(N3CCNCC3)nc2n1-c1ccccc1,.,.,.,.,4%,.
CCCCOc1ccc(C(=O)N2CCN(c3ccc(N4CCOCC4)nn3)CC2)cc1,7%,?,-8%,.,.,.
Cc1ccc(-n2sc3cc(F)ccc3c2=O)c(C)c1,.,11µM*,10µM*,.,.,.
Cc1ncc(CN2CCCC(C(=O)Nc3ccc(-c4cscn4)cc3)C2)cn1 (stereo not drawn),-22%,2%,7%,17%,.,-2%
C=CC[N+]1(C)CC[C@]23c4c5ccc(O)c4O[C@H]2C(=O)CC[C@@]3(O)[C@H]1C5 (stereo partly drawn),50µM*,-2%[18.4 µM],-20%,.,.,.
Cc1ccccc1OCc1ccc(C(=O)N2CC(C)OC(C)C2)o1 (stereo not drawn),-22%,6%,7%,-8%,2%,-2%
CC(C)Cn1c(C23CC4CC(CC(C4)C2)C3)n[nH]c1=S,4%,-11%,?,-20%,24%,25µM*
Oc1ccc2c3c1O[C@H]1c4[nH]c5ccccc5c4C[C@@]4(O)C(C2)N(CC2CC2)CC[C@]314,18µM*,.,.,.,-12%,15%
Cc1ccc(N2CCN(C(=O)NCc3noc4ccccc34)CC2C)cc1 (stereo not drawn),2%,.,0%,.,.,.
O=C(Nc1nc2cc3c(cc2s1)OCO3)c1ccco1,-18%,?,-10%,-7%,15%,16µM*
COc1cccc(C(=O)NCCS(=O)(=O)NCc2ccco2)c1,?,63%,0%,.,.,.
O=C1CC(N2CCCc3ccccc32)C(=O)N1c1ccccc1Cl (stereo not drawn),20µM*,-25%,-13%,-2%,10%,2%
COc1cccc(CNC(=O)c2ccc(CS(=O)Cc3ccc(Cl)cc3)o2)c1 (stereo not drawn),-22%,.,-6%,.,.,.
Cc1ccc(/C(=C\CN2CCCC2)c2cccc(/C=C/C(=O)O)n2)cc1,.,.,3%,.,.,.
